About 83,000 compounds went through this panel and 20% of them were active in at least one assay; those are over-represented in the sample as a whole.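 Compound tested at a single concentration for 48 hours in 96-well plates; a percent growth value below 10 was scored as active.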 Unmarked numbers belong to inactive results. Active and inactive are the calls of the source.

The test relates to HL-60(TB) leukemia. Put plainly: NCI-60 one-dose screen, 48 h (100 = growth as untreated, 0 = no growth, -100 = all killed). As to conditions: 10 µM unless noted.
`O=C(O)/C=C\C(=O)Nc1ccc2c(c1)Cc1cc(F)ccc1-2`: the growth is 100%.
The value for `CC(C)c1nc2ccccc2n1CC(=O)N/N=C/c1cccc(O)c1` was 86.5%; that for `Cc1cc(C)c2c(c1)N(C)c1ncnc(-n3c(C)nc4cc(C)ccc43)c1CC2C` (centres undefined) was 1.64% (active).
For the compound `Cc1noc(C)c1CSc1ccccc1C(=O)N1CCN(c2cccc(C(F)(F)F)c2)CC1`, the growth was 74.4%.
The value for `C[C@@H]1N=C(c2ccc3ccccc3c2)Nc2nc3ccccn3c2C1=O` was -6.75% (active); that for `CC1(C)CC(=O)C=C(N)C1` was 71.8%.
As to `Clc1ccc2c(NCCNc3nc(-c4ccccc4)cc(-c4ccccc4)n3)ccnc2c1`, the growth was -46.6% (active).
As for `CCOC(=O)c1ccccc1NC(c1ccccc1)c1ccc2cccnc2c1O` (centres undefined), the growth is 3.54% (active).
For `CCSC1=CC(=O)c2ccccc2C1=O`, the growth is 50.9%.
The value for `CC1NC(=O)NC1CCCCCC(=O)O` (centres undefined) was 107%; that for `O=C(Nc1ccccc1)c1cc2ccccc2s1` was 61.6%.
Regarding `CCN1C(=O)/C(=c2\sc3n(c2=O)NC2C(N=3)N(CC)C(=O)N2CC)c2ccccc21` (centres undefined), the growth is -4.75% (active).
On to `CC(=O)Oc1ccc(C)cc1C`, for which the growth was 95%.
Take `Cc1nc(-c2ccc(Cl)cc2)ccc1NC(=O)Nc1cccc(C(F)(F)F)c1`: the growth was 79.7%.
The same measure for `CC(CCN1CCN(CCC(C)CC(C)(C)C)C1CC(C)CC(C)(C)C)CC(C)(C)C` (centres undefined): 97.8%.
Consider `NC(=S)N/N=C/c1ccc(OC(=O)COc2ccccc2)cn1`, for which the growth is 35.3%.
With `Cc1cccc(-[n+]2noc(N)n2)c1`, the growth is 30.8%.
Regarding `Nc1ccc(N)c([N+](=O)[O-])c1`, the growth was 110%.
The same measure for `COc1cc2c(cc1O)CCN1C[C@@H](CC(C)C)[C@@H](O)C[C@@H]21`: 73.7%.
The value for `COc1cc2ncnc(NC3CCC(O)CC3)c2cc1OC` (centres undefined) was 97.7%.
As to `COc1ccc(-c2nc3ncccn3c2-c2nnc(-c3ccsc3C)o2)cc1`, the growth is 92.5%.
On to `O=C1C=CC(=O)N1c1cc(Cl)c(Cl)cc1Cl`, for which the growth was 80.4%.
Turning to `C=C1/C(=C\C=C2/CCC[C@]3(C)[C@@H]([C@H](C)CCCC(C)(C)O)CC[C@@H]23)C[C@@H](OC(=O)CBr)C[C@@H]1O`, the growth is -59.4% (active).
The same measure for `CC1(O)OC(COc2ccc(Cl)cc2)COC1O` (centres undefined): 105%; for `COc1cc(C2=C(c3cn(C)c4ccccc34)COC2=O)cc(OC)c1OC`: -1.28% (active); for `CCOc1ccc(S(=O)(=O)Nc2ccc3c(c2)N(S(=O)(=O)CC)CCC3)cc1`: 77.1%.
`C=C1C(=O)O[C@H]2[C@H]1CC/C(COC(=O)CCCCCCCC(=O)OC/C1=C/CC[C@@]3(C)O[C@H]3[C@H]3OC(=O)C(=C)[C@@H]3CC1)=C\CC[C@@]1(C)O[C@@H]21`: the growth was -18.3% (active).
For the compound `CC1=C(CCCOC(=O)NCCCl)C2=C(C)C3(CC3)[C@@](C)(O)C(=O)C2=C1`, the growth was 44.7%.
`COc1cc(/C=C/C(=O)c2cc(OC)c(OC)c(OC)c2)ccc1Oc1nc2c(c(=O)n(C)c(=O)n2C)n1C`: the growth is -13.1% (active).
The same measure for `COC(=O)C(Br)(C(=O)OC)C(Br)C(Br)C(Br)c1ccccc1` (centres undefined): 7.57% (active); for `O=C(Nc1ccccc1)P(=O)(O)c1ccccc1`: 92.2%.
Turning to `O=C(CCN1C(=O)/C(=C/c2ccc(O)cc2)SC1=S)Nc1ccc(Cl)cc1`, the growth is 65.5%.
Turning to `Cc1cc(C)n(Nc2nc3ccccc3[nH]c2=O)c(=O)c1C#N`, the growth was 102%.
The value for `CN(C)c1nc(-c2ccco2)n2nc(-c3ccc(Cl)cc3)cc2n1` was 90.8%; that for `COc1cc2nccc(Oc3ccc(NC(=O)C4(C(=O)Nc5ccc(F)cc5)CC4)cc3)c2cc1O` was 54.5%.
Consider `C#CCOCC1CN(C)C(=O)O1` (centres undefined), for which the growth was 89.4%.
Consider `Cc1nnc(/N=C2\NC(=O)/C(=C/c3ccsc3)S2)s1`, for which the growth is 102%.
As to `COc1cc(-c2nn(-c3ccc(C(=O)O)cc3)cc2C(=O)O)ccc1O`, the growth is 46.1%.
`O=c1[nH]c(=O)c2cc(Cl)cc(Cl)c2[nH]1`: the growth is 100%.

For the origin of these results see PubChem BioAssay (NCI).
